From PubChem BioAssay
GLD-1 TGE inh – GLD-1/TGE RNA complex disruptors, primary screen, biochemical, fluorescence polarization; purified GLD-1 + fluorescein TGE RNA; AID 2280, 2010; 320,000 compounds, 0.44% hits; inhibition, % at 5.96 µM;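 active means percent inhibition above a per-plate cutoff, the plate mean of test compounds plus 3 SD, cut at about 30% in these data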;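 further: 0% = DMSO wells with GLD-1 and probe and 100% = wells lacking GLD-1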
MEX-5 binding – MEX-5 zinc finger RNA-binding disruptors – biochemical, C. elegans, fluorescence polarization, MLPCN library, primary screen; Zinc finger protein mex-5 (Caenorhabditis elegans), Q9XUB2; MEX-5/FITC-TCR2 RNA binding; hits give low values; activity score (negative = inhibition of binding), % at 10 µM; 300,000 compounds, 0.38% hits;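 active means inhibition past about -25% in most replicates, and total fluorescence under double the plate's negative control median, limit read from the data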;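 further: 0% = DMSO and -100% = 5 µM competing unlabeled TCR2 RNA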
MCL1-BIM inh – inhibitors of MCL1 binding to BIM-BH3, primary screen, biochemical, fluorescence polarization | GST-MCL1 / FITC-Bim-BH3 fluorescence polarization | inhibition, % at 10.9 µM | 320,000 compounds, 0.68% hits;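 active means inhibition above the mean inhibition of all tested compounds plus 3 SD, set per campaign, cut at about 40% in these data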;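 further: 0% = DMSO wells and 100% = unlabeled Bim-BH3 peptide control; higher means more loss of mP so more displacement of Bim peptide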
Target sequence (Q07820 whole entry, looked up): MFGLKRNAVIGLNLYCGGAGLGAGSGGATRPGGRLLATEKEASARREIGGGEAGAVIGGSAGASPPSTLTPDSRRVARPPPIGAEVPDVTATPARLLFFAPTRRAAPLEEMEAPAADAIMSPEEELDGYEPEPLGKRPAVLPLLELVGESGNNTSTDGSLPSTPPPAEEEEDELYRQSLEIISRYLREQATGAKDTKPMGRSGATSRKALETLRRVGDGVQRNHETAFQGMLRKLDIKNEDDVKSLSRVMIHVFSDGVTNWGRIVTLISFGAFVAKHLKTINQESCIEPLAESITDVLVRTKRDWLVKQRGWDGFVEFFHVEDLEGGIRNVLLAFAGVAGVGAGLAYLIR
LANA-H2B inh – blockers of LANA interaction with H2A/H2B – biochemical, FP readout, HTS, primary screen | Protein LANA1 (Human herpesvirus 8 type P (isolate GK18)), Q9QR71 | cell-free LANA-H2A/H2B peptide, fluorescence polarization | inhibition, % (test concentration not listed) | 320,000 compounds, 0.6% hits; in the data active means inhibition mostly above about 10%, no sharp cut-off; inactive means mostly below about 6.7%
BCLXL inh – inhibitors of human Bcl-xL, primary screen, biochemical, fluorescence polarization, HTS; 320,000 compounds, 0.7% hits; GST-Bcl-xL / FITC-Bim BH3 peptide fluorescence polarization; AID 2129, 2009; inhibition, % at 10.9 µM;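 active means inhibition above the mean of all tested compounds plus 3 SD, cutoff set per campaign, cut at about 30% in these data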;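 further: 0% = DMSO wells and 100% = unlabeled Bim-BH3 peptide competitor; inhibitors lower millipolarization by displacing the labeled peptide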
Yeast superoxide – reduction of superoxide in aged yeast, primary screen, HTS. 330,000 compounds, 0.18% hits. AID 2690, 2010. superoxide response (% of plate mean), % at 10 µM. S. cerevisiae aged cells, superoxide DHE fluorescence; hits give low values;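 active means superoxide response under a set limit, about three screen SD below normal, cut at about 65% in these data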;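 further: yeast aged for seven days with compound at 30 °C before DHE staining; 100% = average MFI of all compound-treated wells on the plate with controls excluded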
Bcl-xL conf – Bcl-xL inhibitors blocking Bim BH3 binding, confirmation, counter-screen for MCL1 inhibitor project, biochemical, fluorescence polarization; inhibition, % at 10.9 µM; 1,700 compounds, 54% hits; shares compounds with MCL1-BIM inh; GST-Bcl-xL / FITC-Bim BH3 peptide FP binding;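 active means inhibition above a cutoff equal to the mean inhibition of all tested compounds plus 3 SD, cut at about 30% in these data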;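 further: 0% = DMSO wells and 100% = unlabeled Bim BH3 control peptide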
MCL1 inh confirm – inhibitors of MCL1 binding to BIM-BH3, confirmation, biochemical, fluorescence polarization, triplicate | shares compounds with MCL1-BIM inh | GST-MCL1 / FITC-Bim-BH3 fluorescence polarization | inhibition, % at 10.9 µM | 1,700 compounds, 61% hits;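 active means inhibition above the average of all tested compounds plus 3 SD, cut at about 40% in these data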;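 further: 0% = DMSO wells and 100% = unlabeled Bim-BH3 control peptide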
Starred values were filed as active, the others as inactive; ? = inconclusive; . = no result given; + = active, no number. This is a sample that favours compounds with a hit; in the whole collection about 1.9% have one here.

SMILES	GLD-1 TGE inh	MEX-5 binding	MCL1-BIM inh	LANA-H2B inh	BCLXL inh	Yeast superoxide	Bcl-xL conf	MCL1 inh confirm
COCC1CCN(Cc2c(C(=O)N3CCN(C4CCCCC4)CC3)nc3ccccn23)C1 (stereo unspecified)	30.5	-19.1	57.2*	-0.4	51.6*	95.7	14.6	15.4
CN(C)c1ccc(C(=S)N2CCCC2)cc1Br	-4.0	-1.9	-12.2	-2.3	-4.0	97.1	.	.
Cc1ccc(NC(=O)CSc2nnnn2C2CCCC2)cc1S(=O)(=O)N1CCOCC1	4.4	.	1.0	0.9	-1.5	106.1	.	.
CN(C)c1cccc(C(=O)OCC(=O)NC(=O)NCc2ccccc2)c1	-0.6	.	.	0.5	.	111.5	.	.
Cc1ccc(S(=O)(=O)N2CCCCC2)cc1NC(=O)COC(=O)c1ccc(=O)[nH]c1	3.0	.	2.4	-0.9	1.4	96.8	.	.
CC(C)CN1C=C2C(=O)C(C)(OC(=O)C3CCCC3)C(=O)C=C2C=C1c1ccsc1 (stereo unspecified)	9.8	-2.4	23.8	1.8	19.6	102.6	.	.
O=C(/C=C1\NC2(CCCC2)Cc2ccccc21)C(=O)N/N=C/c1ccc(O)c(O)c1	-5.4	-4.5	41.6*	0.9	4.5	97.7	30.7*	43.0*
CC1(OC(=O)C2CCCC2)C(=O)C=C2C=C(c3ccsc3)N(CCc3ccccn3)C=C2C1=O (stereo unspecified)	36.5*	-6.8	55.9*	-4.3	48.1*	105.3	13.2	17.8
C/C(=N\NC(=O)c1ccccc1O)C1C(=O)c2ccccc2C1=O	-0.2	-5.0	12.5	-3.7	10.6	74.4	.	.
Cc1ccn2cc(-c3ccc(O)c(O)c3)nc2c1	2.3	-46.2*	55.9*	-0.2	24.9	92.8	58.3*	58.5*
Clc1ccc(/C=N/NC2=Nc3cccc4cccc2c34)cc1	9.8	-7.0	31.8	.	24.9	106.2	.	.
CC(C)OCCCn1c(=NC(=O)c2cccs2)c(C#N)cc2c(=O)n3ccccc3nc21	57.7*	?	113.6*	18.5	106.4*	117.3	23.5	28.5
FC(F)(F)c1cc(C(F)(F)F)c2ccc(N3CCOCC3)nc2n1	-4.2	-2.9	3.7	0.6	4.7	102.2	.	.
CCC1(C)Cc2c(sc3nc(SC)[nH]c(=S)c23)CO1 (stereo unspecified)	32.2*	-8.6	57.2*	-8.9	50.4*	92.8	22.2	25.1
Oc1cccc(O)c1O	17.2	.	62.7*	-7.1	14.4	109.0	29.9	41.8*
O=C1CCCC2=C1C(c1ccc(O)c(O)c1)Nc1ccc3ncccc3c12 (stereo unspecified)	6.6	-6.8	49.9*	1.5	36.2*	104.3	41.1*	57.5*
Cc1c(S(=O)(=O)c2ccccn2)c(N)n(Cc2ccccc2Cl)c1C	10.7	-4.4	26.5	1.4	20.6	89.5	.	.
COc1c(-c2ccc(O)cc2)oc2cc(O)cc(O)c2c1=O	4.0	.	43.1*	5.4	8.8	105.5	22.8	85.5*
